# Shown are actives, neighbours in structure and some others; about 4.1% of the full set was active somewhere.
# hcDAF-12 act = H. contortus DAF-12 activation, primary screen; HEK293 hcDAF-12 lit1-tk-luc reporter, luminescence; 0% DMSO, 100% Δ7-dafachronic acid; activation, % at 6.8 µM; 1.4% of 370,000 active;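 active means activation above the mean of all tested compounds plus 3 SD, cut at about 5.5% in these data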;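 further: 100% = response to 3 µM Δ7-dafachronic acid high control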
# DAX1 inh-1 = inhibits human nuclear receptor DAX1; HEK293 Gal4-DAX1 luciferase reporter, luminescence; inhibition, % at 6.75 µM; 0.99% of 340,000 active; AID 504766;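 active means inhibition above the mean over all tested compounds plus 3 SD, cut at about 4.2% in these data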;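 further: 0% = DAX1-transfected cells with DMSO and 100% = empty-vector control cells with DMSO; inhibition shows as a rise in luminescence from relieved DAX1 repression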
# Target sequence (P51843 207-470 limits assumed): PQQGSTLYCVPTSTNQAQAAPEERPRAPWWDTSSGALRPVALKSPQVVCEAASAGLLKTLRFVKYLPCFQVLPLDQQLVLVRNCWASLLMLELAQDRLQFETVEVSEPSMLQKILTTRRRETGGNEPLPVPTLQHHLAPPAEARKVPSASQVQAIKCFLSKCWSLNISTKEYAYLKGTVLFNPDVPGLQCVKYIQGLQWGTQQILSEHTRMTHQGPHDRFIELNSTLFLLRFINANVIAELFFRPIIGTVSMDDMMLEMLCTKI
# hgDAF12 agonist = agonists of H. glycines DAF-12 nuclear receptor | HEK293 GAL4-hgDAF12 UAS-luciferase reporter, agonist luminescence; normalized to butyrate control | activation, % at 6.8 µM | 1.8% of 370,000 active | AID 687014;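 active means activation above a cutoff set at the mean of all screened compounds plus 3 SD, cut at about 10% in these data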;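 further: 0% = DMSO wells and 100% = sodium butyrate wells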
# DAX1 inh-2 = DAX1 (NR0B1) inhibition, primary screen; HEK293T StAR-luciferase reporter, SF-1/DAX-1 repression relief; inhibition, % at 6.8 µM; 1.1% of 370,000 active;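 active means inhibition above the mean over all tested compounds plus 3 SD, cut at about 3.6% in these data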;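 further: 0% = DAX-1 cells with DMSO and 100% = cells lacking DAX-1 with DMSO; higher inhibition means more luminescence from relief of DAX-1 repression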
# ssDAF12 agonist = activators of S. stercoralis DAF-12 nuclear receptor. AID 652126. HEK293 ssDAF-12/GRIP1 lit1-tk-luc reporter, luminescence; % of 3 µM dafachronic acid response. activation, % at 6.8 µM. 1% of 370,000 active;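 active means activation above the mean over all tested compounds plus 3 SD, cut at about 0.9% in these data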;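 further: 0% = DMSO-only wells and 100% = 3 µM delta7-dafachronic acid wells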
# An asterisk follows results filed as active; x = no result given.
SMILES,hcDAF-12 act,DAX1 inh-1,hgDAF12 agonist,DAX1 inh-2,ssDAF12 agonist
Cc1cc(NC(=O)CSc2nnnn2C2CCCC2)no1,0,0,1,0,-1
CCOC(=O)C1CCN(C(=O)c2cc3cc(Cl)ccc3[nH]2)CC1,6.5*,1,4,0,-1
Cc1ccc(OC(=O)c2sc(Cl)nc2C)cc1C,-1,4.3*,-2,0,-1
COCC1CCCN(C(=O)c2cc(COc3ccc(C(C)=O)cc3)on2)C1 (stereo unspecified),5.7*,1,10,4.2*,-1
COC(=O)c1sccc1NC(=O)CSc1ccccc1N,0,4.8*,-1,0,-1
O=S(=O)(c1ccc(F)cc1)N1CCN(CC2CC3C=CC2C3)CC1 (stereo unspecified),6.5*,0,0,0,-1
Cc1ccc(F)c(S(=O)(=O)NC(=O)C2(C)CCN2C(=O)Cc2cccc3ccccc23)c1 (stereo unspecified),-1,x,-4,1,-1
O=C(Nc1nnc(SCc2ccccn2)s1)C1CC(=O)N(c2ccccc2)C1 (stereo unspecified),-2,6.5*,2,-1,-1
O=S(=O)(c1cccc2ccccc12)N1CCC2CC1c1cc(-c3ccc4c(c3)OCO4)ccc12 (stereo unspecified),0,x,0,1,-1
COc1ccc(N(C(=O)CNC(=O)c2ccco2)C(C(=O)NC2CCCC2)c2ccco2)cc1 (stereo unspecified),-1,-1,-1,0,-1
Cc1cc(C)nc(NC(=O)CSc2nn(-c3ccccc3)c(=S)s2)n1,-1,9.1*,0,1,-1
COc1ccc(-c2coc3cc(OC(C)=O)ccc3c2=S)cc1,2,4.5*,11*,2,1
COc1ccccc1NC(=O)CC1SC(=N)N(c2ccccc2)C1=O (stereo unspecified),2,1,0,0,-2
O=C(CCc1c[nH]c2ccccc12)Nc1ccc(Nc2ccccc2)cc1,-1,x,-1,-1,-2
Cn1c(=O)n(CC(=O)NCC2CCCO2)c(=O)c2c3c(sc21)COC(C)(C)C3 (stereo unspecified),2,0,-3,0,-1
CCC(=O)NCCc1nc2cc(NC(=O)c3ccccc3OC)ccc2n1C,-2,2,3,1,-1
CCC(C)N(C(=O)CSc1nnc(-c2cc(OC)c(OC)c(OC)c2)o1)C(C)CC (stereo unspecified),-3,x,-6,-2,-2
CCOC(=O)c1c(C)[nH]c(C(C)=NNC(=O)c2cccs2)c1C,1,1,12*,4.0*,-1
Cc1ccc(Cc2nc(-c3cccnc3)no2)cc1,-2,1,3,-1,0
C(#Cc1ccc2c(c1)COc1c3ccccc3nn1-2)c1ccccc1,4,4,8,1,0
Clc1ccccc1OCc1nnc(-c2ccccc2Br)o1,2,1,10,1,0
Cc1cccc(NC(=O)c2ccc(S(=O)(=O)N3CCOCC3)cc2)n1,1,3,-1,0,-1
Cc1ccc(NC(=O)CNC(=O)Cc2cccc3ccccc23)nc1,3,0,2,0,-1
O=C(OCc1ccc(Br)cc1)c1cc([N+](=O)[O-])ccc1N1CCOCC1,-1,-2,-2,-2,-1
Cc1cccc(C)c1NC(=O)[C@@H]1CC(=O)O[C@@H]1c1ccccc1,0,x,-2,-1,-1
SMILES,hcDAF-12 act,DAX1 inh-1,hgDAF12 agonist,DAX1 inh-2,ssDAF12 agonist
Cc1cc(Br)cn2c(Cc3ccccc3C(F)(F)F)c(-c3ccc(F)cc3)nc12,0,x,-1,-1,0
COc1ccc(C(=O)NNC(=O)CCc2nc3ccccc3c(=O)[nH]2)cc1,0,2,3,1,-1
COc1ccc(/C=N/Nc2nc3ccccc3[nH]2)c(OC)c1OC,-3,7.5*,-4,0,-3
CCN1CCN(c2ncnc3c2cnn3-c2ccc(Cl)cc2)CC1,1,2,12*,2,0
Cn1cc(CCOCc2ccc(Br)cc2)c2ccccc21,-1,x,4,0,0
Cc1ccc(-c2nnc(SCC(=O)N3CCCC3)o2)cc1,0,1,2,0,-1
N/C(=N\OC(=O)c1cccc(Br)c1)c1ccccc1,6.1*,2,10,2,1.3*
CN=C1S/C(=C/c2cn(CC(=O)OC)c3ccccc23)C(=O)N1C,3,2,2,-1,1.7*
Cc1ccc(OC(=O)c2ccc(S(=O)(=O)N(C)C)cc2)c(-n2nc3ccccc3n2)c1,3,4.3*,12*,3,0
Cc1ccc(CNC(=O)[C@@H](Cc2ccccc2)NC(=O)[C@H]2O[C@@H](n3ccc(N)nc3=O)[C@H](O)[C@@H]2O)o1,-1,x,2,1,-1

# Screens deposited in PubChem by The Scripps Research Institute Molecular Screening Center.
